Inhibition data for 25 molecules are collected here from ChEMBL document CHEMBL4296182, “CO-ADD screening of NIH NCI Diversity Set V”.

For part of these data: Potency and affinity values are given separately.

The test system of assay [1] is Staphylococcus aureus. As to the kind of experiment: Antibacterial activity against Staphylococcus aureus MRSA ATCC 43300 (CO-ADD:GP_020); MIC in CAMBH media using NBS plates, by Resazurin F(560/590). As to conditions: Concentration 20 uM, ASSAY_TEST Inhibition of Bacterial Growth, detection method Resazurin, Fluorescence (ex560/em590), MEDIA CAMHB, plate type 384well, CORNING #3640, time 18 hr. The format is functional. In general terms: Alamar Blue is a resazurin reagent that responds to reducing activity.

The test system of assay [2] is Acinetobacter baumannii. Put plainly: Antibacterial activity against Acinetobacter baumannii ATCC 19606 (CO-ADD:GN_034); MIC in CAMBH media using NBS plates, by Resazurin F(560/590). The format is functional. To be noted: Concentration 20 uM, ASSAY_TEST Inhibition of Bacterial Growth, detection method Resazurin, Fluorescence (ex560/em590), MEDIA CAMHB, plate type 384well, CORNING #3640, time 18 hr.

The test system of assay [3] is Escherichia coli. Put plainly: Antibacterial activity against Escherichia coli ATCC 25922 (CO-ADD:GN_001); MIC in CAMBH media using NBS plates, by Resazurin F(560/590). To be noted: Concentration 20 uM, ASSAY_TEST Inhibition of Bacterial Growth, detection method Resazurin, Fluorescence (ex560/em590), MEDIA CAMHB, plate type 384well, CORNING #3640, time 18 hr. The assay is classed as functional.

Assay [4] has as its system Klebsiella pneumoniae. To be noted: Concentration 20 uM; ASSAY_TEST Inhibition of Bacterial Growth; detection method Absorption (OD600); MEDIA CAMHB; plate type 384well; NBS; CORNING #3640; time 18 hr.
Assay [5] relates to Candida albicans. As to conditions: 20 µM.
Assay [6] has as its system Cryptococcus neoformans. As to conditions: Concentration 20 uM; ASSAY_TEST Inhibition of Fungal Growth; detection method Resazurin; Absorption (OD600-OD570); plate type 384well; NBS; CORNING #3640.

The Inhibition is the change of the read-out against control, counted positive when it falls.

In the case of `CCCc1nc2c(=O)n(C)c(=O)n(C)c2[nH]1`, the Inhibition in assay [1] is 14.39%; in assay [2], -13.67%; in assay [3], 8.23%; in assay [4] it was 14.55%; in assay [5], 2.02%; in assay [6] it was -4.69%.

In the case of `CCOC(=O)c1cc(-c2ccccc2)nc2ccc(C)cc12` [NEOCINCHOPHEN], the Inhibition in assay [1] is 2.82%; in assay [2] it was 5.48%; in assay [3], -14.74%; in assay [4] it was 14.7%; in assay [5], 9.92%; in assay [6] it was 24.59%.

Turning to `O=C1CCC(NC(=O)c2ccccc2)C(=O)N1` (stereo not given), the Inhibition in assay [1] was 13.55%; in assay [2] it was 6.82%; in assay [3] it was 7.42%; in assay [4], 5.68%; in assay [5], 1.37%; in assay [6], -6.13%.

Consider `Cc1ccc(S(=O)(=O)N2CC=C(N)N2)cc1`, for which the Inhibition in assay [1] is 16.25%; in assay [2], -10.87%; in assay [3], 9.9%; in assay [4], 8.77%; in assay [5] it was -1.38%; in assay [6] it was -12.82%.

On to `Cn1c2c(sc1=O)CCC2`, for which the Inhibition in assay [1] was 14.81%; in assay [2], -10.92%; in assay [3] it was 5.93%; in assay [4], 16.07%; in assay [5] it was 2.06%; in assay [6] it was -0.94%.

Regarding `C/C(=N\NC(N)=O)c1ccc(Cl)c(-n2cccc2)c1`, the Inhibition in assay [1] is 16.93%; in assay [2], -8.65%; in assay [3], 6.19%; in assay [4] it was 13.36%; in assay [5], 4.13%; in assay [6], -10.07%.

Regarding `COc1cc(NC(=O)c2cc3ccccc3cc2O)c(OC)cc1Cl`, the Inhibition is 15.9% in assay [1]; 4.67% in assay [2]; -1.76% in assay [3]; 8.39% in assay [4]; 2.82% in assay [5]; -1.31% in assay [6].

For `Cc1cc2nc(-c3ccccn3)c(-c3ccccn3)nc2cc1C`, the Inhibition was -0.99% in assay [1]; 3.74% in assay [2]; 8.69% in assay [3]; 9.38% in assay [4]; 1.37% in assay [5]; -10.29% in assay [6].

For the molecule `N#Cc1ncc(Cl)c2ccccc12`, the Inhibition in assay [1] was -8.29%; in assay [2], -4.37%; in assay [3] it was -2.85%; in assay [4], 7.91%; in assay [5] it was 0.23%; in assay [6], -7.62%.

In the case of `OC(COc1ccccc1)CN1CCN(c2ccccc2)CC1` (stereo not given), the Inhibition in assay [1] was 6.47%; in assay [2], -11.62%; in assay [3], 3.6%; in assay [4] it was 14.06%; in assay [5] it was 0.81%; in assay [6] it was -11.95%.

Turning to `Cc1cc2c(cc1C)N(C(=O)CCl)CC(=O)N2`, the Inhibition was -15.91% in assay [1]; -11.28% in assay [2]; 5.03% in assay [3]; 7.32% in assay [4]; 2.46% in assay [5]; -7.55% in assay [6].

For the molecule `Cn1c(=O)c2c(nc(Cc3ccccc3)n2C)n(C)c1=O`, the Inhibition in assay [1] is 3.97%; in assay [2], 12.97%; in assay [3], -5.53%; in assay [4], 15.33%; in assay [5], 4.11%; in assay [6] it was -7.23%.

`C(=N\N=c1/nnn(Cc2ccccc2)[nH]1)/c1ccccc1`: the Inhibition in assay [1] is 11.96%; in assay [2], -3.55%; in assay [3] it was 3.73%; in assay [4], 9.14%; in assay [5] it was 6.47%; in assay [6], -8.48%.

For `O=c1nc(Nc2cccc(Cl)c2)oc2cc(Cl)oc(=O)c12`, the Inhibition in assay [1] was 6.93%; in assay [2], 3.28%; in assay [3], 2.7%; in assay [4] it was 6.71%; in assay [5], 20.4%; in assay [6], -13.47%.

`CC1=CC(C)(C)N=C(S)N1c1cccc2cc(S(=O)(=O)O)ccc12`: the Inhibition in assay [1] was -5.5%; in assay [2] it was 9.59%; in assay [3], -20.55%; in assay [4] it was 7.04%; in assay [5], 8.59%; in assay [6], 39.69%.

Take `CCn1c2ccccc2c2c3ncc4cccn4c3ccc21`: the Inhibition in assay [1] is -13.6%; in assay [2], -8.64%; in assay [3] it was 1.37%; in assay [4], 9.08%; in assay [5], 32.4%; in assay [6], -7.68%.

Consider `COCC(O)Cn1ccnc1[N+](=O)[O-]` (stereo not given) [MISONIDAZOLE], for which the Inhibition is -3.32% in assay [1]; 6.49% in assay [2]; 6.97% in assay [3]; 11.9% in assay [4]; 1.35% in assay [5]; -12.64% in assay [6].

For the molecule `O=C(Nc1cccc(-c2ccccc2)c1)N1CCN(C(=O)Nc2cccc(-c3ccccc3)c2)CC1`, the Inhibition was 26.71% in assay [1]; -7.47% in assay [2]; 7.55% in assay [3]; 6.58% in assay [4]; -1.22% in assay [5]; -2.57% in assay [6].

Regarding `C#CC(C)OCC1CNC(=S)O1` (stereo not given), the Inhibition came to 8.34% in assay [1]; 0.13% in assay [2]; 10.24% in assay [3]; 3.71% in assay [4]; 4.06% in assay [5]; 15.9% in assay [6].

`Nc1ncnc2c1cnn2C1CCCCC1`: the Inhibition in assay [1] is -0.45%; in assay [2], -2.92%; in assay [3], -6.81%; in assay [4], 9%; in assay [5], 1.58%; in assay [6], -3.99%.

`CCOC(=O)Cc1csc2nc(-c3ccccc3)nn12`: the Inhibition was -0.44% in assay [1]; -7.19% in assay [2]; 5.98% in assay [3]; -2.91% in assay [4]; 3.06% in assay [5]; -9.7% in assay [6].

Take `O=C(c1ccc(Cl)nc1)c1cccs1`: the Inhibition in assay [1] was -3.15%; in assay [2], 14.95%; in assay [3] it was -2.66%; in assay [4], 4.42%; in assay [5], 2.35%; in assay [6] it was -1.99%.

Turning to `OCc1ncc(-c2ccccc2)s1`, the Inhibition in assay [1] was -7.34%; in assay [2], -9.91%; in assay [3], 3.7%; in assay [4], 5.05%; in assay [5] it was 2.13%; in assay [6] it was -4.82%.

On to `CCOc1ccc(NC(=O)C2CCCN(C)C2)cc1` (stereo not given), for which the Inhibition is 8.6% in assay [1]; 6.87% in assay [2]; -2.25% in assay [3]; 20.11% in assay [4]; 9.11% in assay [5]; -4.92% in assay [6].

`COc1cc(/N=N/c2cccc(S(N)(=O)=O)c2)c2ccccc2c1N`: the Inhibition was -2.34% in assay [1]; 3.92% in assay [2]; -3.15% in assay [3]; 14.2% in assay [4]; 0.44% in assay [5]; -17.61% in assay [6].
